# Results taken from the supplement of paper PMC9446081.
# Hit rate of the full screen: of about 39,000 compounds, about 220 (0.56%) showed activity. Many of the other results were omitted from the sample, so actives are more common in it than they were. Values without a mark were called inactive.
# System: Escherichia coli K-12 BW25113
# Experiment: relative growth (OD600 normalised to plate interquartile mean) (fraction); higher = less growth inhibition, active = 0.2 or less
# Conditions: 50 µM; LB; incubation time: overnight (16-24 h)
# 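Note: Wild-type cells incubated without shaking, value is the mean of two biological replicates.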
row,Structure (SMILES),relative growth
1,CCOC(=O)CCC(=O)O[C@H]1[C@H](O[C@@H]2[C@@H](C)[C@H](O[C@H]3C[C@@](C)(OC)[C@@H](O)[C@H](C)O3)[C@@H](C)C(=O)O[C@H](CC)[C@@](C)(O)[C@H](O)[C@@H](C)C(=O)[C@H](C)C[C@@]2(C)O)O[C@H](C)C[C@@H]1N(C)C,0.0544 (active)
2,CO[C@H]1CN(C)C(=O)c2cc(NC(C)=O)ccc2OC[C@@H](C)N(S(=O)(=O)c2cn(C)cn2)C[C@@H]1C,1.01
3,Cc1noc(C)c1NC(=O)N(C)C[C@H]1Oc2ccc(NS(=O)(=O)c3cn(C)cn3)cc2C(=O)N([C@H](C)CO)C[C@H]1C,0.989
4,COC1(NC(=O)C2SC(=C(C(N)=O)C(=O)O)S2)C(=O)N2C(C(=O)O)=C(CSc3nnnn3C)CSC21 (stereo unspecified),0.0448 (active)
5,C[C@H]1CN([C@@H](C)CO)C(=O)c2cc(NC(=O)Cc3ccccc3)ccc2O[C@@H]1CN(C)S(=O)(=O)c1cccs1,0.993
6,CO[C@H]1/C=C\O[C@@]2(C)Oc3c(C)c(O)c4c(c3C2=O)[C@]2(C=C(NC(=O)/C(C)=C\C=C/[C@@H](C)[C@@H](O)[C@@H](C)[C@@H](O)[C@@H](C)[C@@H](OC(C)=O)[C@@H]1C)C4=O)OCC(=O)O2,0.905
7,O=C(O)c1c(O)c2c([nH]c1=O)CCCC2,0.104 (active)
8,CNC1CCC(c2ccc(Cl)c(Cl)c2)c2ccccc21.Cl (stereo unspecified),0.261
9,CC(=O)N(C)C[C@@H]1Oc2ncc(C#C[C@@H](C)O)cc2C(=O)N([C@@H](C)CO)C[C@H]1C,1.01
10,CCCC#Cc1ccc2c(c1)O[C@H](CN(C)Cc1ccc3c(c1)OCO3)[C@H](C)CN([C@H](C)CO)S2(=O)=O,1.05
11,CCCN1C[C@H](C)[C@@H](O)[C@](C)(O)[C@@H](CC)OC(=O)[C@H](C)[C@@H](O[C@H]2C[C@@](C)(OC)[C@@H](O)[C@H](C)O2)[C@H](C)[C@@H](O[C@@H]2O[C@H](C)C[C@H](N(C)C)[C@H]2O)[C@](C)(O)C[C@H]1C,0.116 (active)
12,Cc1cc(C)n(CCNC(=O)[C@H]2CCCN(c3cccc4c3C(=O)N(Cc3ccc5c(c3)OCO5)C4=O)C2)n1,0.993
13,C[C@H]1CN([C@@H](C)CO)C(=O)c2cc(NC(=O)CCCCCC(=O)Nc3ccccc3N)ccc2O[C@H]1CN(C)S(=O)(=O)c1cn(C)cn1,1.01
14,C[C@@H]1CCCCO[C@@H](CN(C)C(=O)Nc2ccc3c(c2)OCO3)[C@@H](C)CN([C@@H](C)CO)C(=O)c2cc(NS(=O)(=O)c3ccccc3)ccc2O1,1.01
15,Cn1cnc(S(=O)(=O)N2C[C@@H](O)COC[C@H]3O[C@@H](CC(=O)N4CCN(c5ccccc5)CC4)CC[C@@H]32)c1,1.02
16,Cc1cc(C)c(NC(=O)[C@@H](N)Cc2ccccc2)c(Cl)c1,1.02
17,C[C@H]1CN([C@@H](C)CO)C(=O)c2cccc(NS(=O)(=O)c3ccccc3)c2O[C@H]1CN(C)S(C)(=O)=O,0.967
18,C[C@H](CO)N1C[C@H](C)[C@H](CN(C)C(=O)Nc2ccc(F)cc2)OCCCC[C@H](C)Oc2ccc(NC(=O)C3CCOCC3)cc2C1=O,0.981
19,CC1CCC2(C)C(C=O)=CCCC2C1(C)CC1OC(O)C(=O)C12CO2 (stereo unspecified),0.0462 (active)

row,Structure (SMILES),relative growth
1,C[C@H](NC(=O)C[C@@H]1C=C[C@H](NC(=O)CN2CCOCC2)[C@H](CO)O1)c1ccccc1,1.02
2,C[C@H](CO)N1C[C@H](C)[C@H](CN(C)Cc2ccc3c(c2)OCO3)OCCCC[C@H](C)Oc2ccc(NS(=O)(=O)c3ccc(F)cc3)cc2C1=O,0.995
3,Cc1ccc(C(=O)O)c(=O)n1C,1.02
4,CO[C@@H]1CN(C)C(=O)c2cc(NC(=O)c3ccccc3)ccc2OC[C@@H](C)N(C(=O)CN(C)C)C[C@@H]1C,0.926
5,c1n[nH]nc1SSc1cn[nH]n1,0.536
6,CN1C(=O)c2cc(NC(=O)c3cccs3)ccc2OC[C@@H]2O[C@H](CC(=O)NCCN3CCCCC3)CC[C@H]21,1.02
7,CCCCCCCCCCCCCCCCOP(=O)([O-])OCC[N+](C)(C)C,1
8,C[C@@H]1CN([C@@H](C)CO)C(=O)c2cc(N(C)C)ccc2O[C@@H](C)CCCCO[C@@H]1CN(C)C(=O)Nc1ccc(C(F)(F)F)cc1,0.928
9,Cc1noc(C)c1NC(=O)Nc1ccc2c(c1)CC(=O)N([C@H](C)CO)C[C@@H](C)[C@H](CN(C)CC1CC1)O2,1.02
10,COCCNC(=O)C[C@H]1C[C@H]2c3cc(NS(C)(=O)=O)ccc3O[C@H]2[C@H](CO)O1,1.01
11,O=c1[nH]cc(Nc2ccccc2)c(=O)[nH]1,1.01
12,C[C@@H]1CN([C@@H](C)CO)C(=O)c2cc(NS(=O)(=O)c3ccc(F)cc3)ccc2O[C@@H](C)CCCCO[C@@H]1CN(C)C(=O)Nc1ccc2c(c1)OCO2,1.01
13,CN(C)CCCNC(=O)C[C@H]1CC[C@H]2[C@@H](COC[C@@H](O)CN2C(=O)c2cc(Cl)cc(Cl)c2)O1,0.968
14,COc1ccc(S(=O)(=O)N(C)C[C@@H]2Oc3ncc(C#Cc4ccc(OC)c(OC)c4)cc3C(=O)N([C@H](C)CO)C[C@@H]2C)cc1,0.91
15,Cc1noc(C)c1NC(=O)Nc1ccc2c(c1)C(=O)N([C@@H](C)CO)C[C@@H](C)[C@@H](CN(C)S(=O)(=O)c1ccccc1)OCCCC[C@H](C)O2,0.998
16,Cc1noc(C)c1NC(=O)N(C)C[C@@H]1OCCCC[C@@H](C)Oc2ccc(NC(=O)Cc3ccccc3)cc2C(=O)N([C@@H](C)CO)C[C@H]1C,0.958
17,CN1CCN(C(=O)C[C@H]2CC[C@@H]3[C@H](COC[C@H](O)CN3CC3CCCC3)O2)CC1,1
18,CN(C)[C@@H]1C(=O)[C@@H](C(N)=O)C(=O)[C@@]2(O)C(=O)[C@H]3C(=O)c4c(O)ccc(Cl)c4[C@@H](O)[C@H]3C[C@@H]12,0.0324 (active)
19,O=c1[nH]c(=O)n([C@H]2C[C@H](O)[C@@H](CO)O2)cc1F,0.0339 (active)

row,Structure (SMILES),relative growth
1,Cc1nnc(NCc2ccccc2)n(N)c1=O,0.975
2,C[C@H]1CN([C@@H](C)CO)C(=O)c2cccc(NS(=O)(=O)c3cn(C)cn3)c2O[C@@H]1CN(C)S(=O)(=O)c1cccs1,1.01
3,C[C@H]1CN([C@@H](C)CO)C(=O)c2cc(NC(=O)CCCCCC(=O)Nc3ccccc3N)ccc2O[C@H]1CN(C)CC1CCCCC1,0.97
4,Cc1noc(C)c1S(=O)(=O)N(C)C[C@@H]1Oc2ccc(NC(=O)Cc3cn(C)c4ccccc34)cc2CC(=O)N([C@H](C)CO)C[C@@H]1C,1.01
5,C[C@@H]1CN([C@H](C)CO)C(=O)Cc2cc(NC(=O)Cn3cnnn3)ccc2O[C@H]1CN(C)Cc1ccncc1,0.971
6,CC(C)(C)c1cc2[nH]c(N)nc(=N)n2n1,1.01
7,C[C@@H]1CCCCO[C@H](CN(C)S(=O)(=O)c2ccc(Cl)cc2)[C@@H](C)CN([C@H](C)CO)C(=O)c2cc(NC(=O)c3ccncc3)ccc2O1,1.01
8,COC1C=COC2(C)Oc3c(C)c(O)c4c(O)c(c(C=NN5CCN(C6CCCC6)CC5)c(O)c4c3C2=O)NC(=O)C(C)=CC=CC(C)C(O)C(C)C(O)C(C)C(OC(C)=O)C1C (stereo unspecified),0.0719 (active)
9,COc1ccc(S(=O)(=O)N(C)C[C@H]2Oc3c(NC(=O)C4CC4)cccc3C(=O)N([C@H](C)CO)C[C@@H]2C)cc1,0.992
10,CON=C(C(=O)N[C@@H]1C(=O)N2C(C(=O)OCOC(=O)C(C)(C)C)=C(C=Cc3scnc3C)CS[C@H]12)c1csc(N)n1,0.0386 (active)
11,CN1CCC[C@H]1CO,0.919
12,CC(C)CC#Cc1cnc2c(c1)C(=O)N([C@@H](C)CO)C[C@@H](C)[C@H](CN(C)C(=O)CCN1CCCCC1)O2,0.987
13,O=C(NCc1ccccc1)[C@@H]1c2ccccc2C(=O)N(Cc2ccccc2C(F)(F)F)[C@H]1c1ccc(CO)cc1,1
14,O=C(C[C@H]1C[C@H]2c3cc(NC(=O)Nc4ccc(C(F)(F)F)cc4)ccc3O[C@H]2[C@H](CO)O1)NCc1ccc(Cl)cc1,0.973
15,CC(C)CNC(=O)C[C@H]1NCCNC1=O,0.923
16,CN(c1ccc(N)cc1[N+](=O)[O-])S(C)(=O)=O,1.02
17,CCNC(=O)c1csc(N)n1,0.971
18,Cc1nnsc1-c1onc(C)c1C(N)=O,0.866
